# Potency and affinity values are given separately. The source made the active and inactive calls.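 Rule for the calls: active = every repeat run showing a signal drop whose fitted half-maximal concentration is at most twice the top tested concentration; inconclusive = repeat runs disagree, or flat partial drop, or poor fit; inactive = the rest.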
# Test: HEK293T cytotoxicity, dose response, cytotoxicity control for miR-122 modulator project, cell-based, activator set, cherry-pick (AID 720690)
# Conditions: HEK293T viability, CellTiter-Glo luminescence, 48 h; series mostly up to 26 µM
row,Compound,outcome
1,CC(C)C(=O)Nc1ccc2c(c1)C(=O)N(C)[C@@H]1CC[C@@H](CC(=O)NCC3CC3)O[C@H]1CO2,inactive
2,CNC[C@@H]1Oc2cc(C#CC3CCCC3)ccc2S(=O)(=O)N([C@@H](C)CO)C[C@@H]1C,inactive
3,CC(C)Oc1ccc(C(CCN)C2CCCCC2)cc1 (centres undefined),inactive
4,CCCNC(=O)Nc1ccc2c(c1)OC[C@H](C)N(CCC)C[C@H](C)[C@H](OC)CN(C)C2=O,inactive
5,O=C(C1CC1)N1C[C@H]2[C@@H](c3ccccc31)[C@H](CO)N2C(=O)c1ccccc1F,inactive
6,CC(=O)Nc1ccc2c(c1)C(=O)N(C)[C@@H]1CC[C@H](CC(=O)NC3CCCCC3)O[C@H]1CO2,inactive
7,CCN(C[C@@H]1[C@@H](c2ccccc2)[C@H](CO)N1C(C)=O)C(=O)NC(C)C,inactive
8,CN(C(=O)C12CC3CC(CC(C3)C1)C2)C1CCS(=O)(=O)C1 (centres undefined),inactive
9,COC(=O)C[C@H]1CC[C@@H]2[C@@H](COc3ccc(NC(=O)c4cnccn4)cc3C(=O)N2C)O1,inactive
10,O=C(C1CCOCC1)N1C[C@H]2[C@@H](c3ccccc31)[C@@H](CO)N2Cc1ccccc1,inactive
11,CN(C(=O)c1ccccc1Cl)C1CCCCC1,inactive
12,CCCCNC(=O)Nc1nnc(-c2ccc(OCC)cc2)o1,inactive
13,CCCNC(=O)C[C@H]1CC[C@@H]2[C@H](COc3ccc(NC(=O)c4cccs4)cc3C(=O)N2C)O1,inactive
14,COc1ccccc1C(=O)N1C[C@@H]2[C@H](c3ccccc31)[C@H](CO)N2CC1CCCC1,inactive
15,Cc1cc(C(C)(C)C)cc(S(=O)(=O)NCCc2ccncc2)c1C,inactive
16,C/C=C/c1ccc([C@H]2[C@@H](CO)N[C@@H]2CN(CC)C(=O)CN2CCOCC2)cc1,inactive
17,CCC(=O)N1[C@H](CO)[C@H](c2ccccc2)[C@H]1CNC(=O)CN1CCOCC1,inactive
18,COc1cccc(NC(=O)Nc2ccc3c(c2)C(=O)N(C)[C@@H]2CC[C@H](CC(=O)O)O[C@H]2CO3)c1,inactive
19,C[C@@H]1CN([C@H](C)CO)S(=O)(=O)c2ccc(C#CC3CC3)cc2O[C@@H]1CN(C)C(=O)c1cccc(F)c1,inactive
20,CCN(C[C@H]1[C@H](c2ccccc2)[C@H](CO)N1C(=O)COC)S(C)(=O)=O,inactive

row,Compound,outcome
1,CCCC(=O)Nc1ccc2c(c1)C(=O)N(C)[C@@H]1CC[C@@H](CC(=O)NCC(F)(F)F)O[C@H]1CO2,inactive
2,CCCc1ccc(S(=O)(=O)NCCc2ccncc2)cc1,inactive
3,C/C=C/c1ccc([C@@H]2[C@@H](CNC(=O)CC)N(Cc3ccccn3)[C@H]2CO)cc1,inactive
4,CC(=O)N(C)C[C@H]1[C@@H](c2ccc(-c3ccc(F)cc3)cc2)[C@@H](CO)N1C(C)=O,inactive
5,O=C(c1ccco1)N1CCN(C2CC(=O)N(c3ccccc3)C2=O)CC1 (centres undefined),inactive
6,C/C=C/c1ccc2c(c1)O[C@H](CN(C)C(=O)c1cnccn1)[C@H](C)CN([C@@H](C)CO)S2(=O)=O,inactive
7,C[C@@H]1CN([C@@H](C)CO)C(=O)c2cc(NS(=O)(=O)c3ccc(F)cc3)ccc2O[C@@H]1CN(C)Cc1ccc(-c2ccccc2)cc1,inactive
8,Cc1nc(C)c(C(=O)Nc2ccc(Oc3ccccc3)cc2)o1,inactive
9,C[C@@H]1CN([C@H](C)CO)S(=O)(=O)c2ccc(C3=CCCC3)cc2O[C@@H]1CN(C)C(=O)C1CCOCC1,inactive
10,Cc1ccc(-c2ccc3c(c2)O[C@H](CN(C)C(=O)CC2CC2)[C@H](C)CN([C@H](C)CO)S3(=O)=O)cc1,inactive
11,COC(=O)C[C@@H]1CC[C@@H]2[C@@H](COc3ccc(NC(=O)c4cscn4)cc3C(=O)N2C)O1,inactive
12,O=C(NC[C@H]1[C@H](c2ccccc2)[C@@H](CO)N1Cc1ccccn1)C1CC1,inactive
13,COc1ccc(-c2c(C(C)=O)c(C)nc3sc4c(c23)NC(c2ccccc2)NC4=O)cc1 (centres undefined),inactive
14,Cc1nnc(NC(=O)CSc2nc(C(C)C)nc3sc(C)c(C)c23)s1,inactive
15,CNC(=O)C[C@@H]1CC[C@@H]2[C@@H](COc3ccc(NC(=O)NC(C)C)cc3C(=O)N2C)O1,inactive
16,CC(=O)Nc1ccc2c(c1)C(=O)N(C)[C@@H]1CC[C@H](CC(=O)NCCCN3CCOCC3)O[C@@H]1CO2,inactive
17,CCN(C[C@H]1N[C@@H](CO)[C@@H]1c1ccc(C2=CCCC2)cc1)C(=O)c1ccncc1,inactive
18,NC(=O)c1csc(-c2ccncc2)n1,inactive
19,COc1ccc(-c2c(C)nn3c(N)c(-c4ccccc4)cnc23)cc1OC,inactive

# Source: PubChem BioAssay AID720690 (Broad Institute, 2013)
